Results as given in PubChem BioAssay (NCATS).
Values joined by “and” are separate entries in the source; they are usually repeats but may differ in a detail not shown here. Equal entries are not always repeated. Inconclusive results are not listed. A call without a number means that no potency is given here. Active and inactive are the calls of the source. Calls come from the whole dose curve; as a rule, active = well fitted curve in the direction sought with a large enough effect; inconclusive = small, poorly fitted or top-dose-only effect, or another doubt; inactive = no such curve, though single readings can be large; an effect the other way counts as inactive or inconclusive.

Assays:
[1] = qHTS of pediatric cancer cell lines to identify multiple opportunities for drug repurposing: Primary screen for U-2 OS cells (AID 1347096); note: nearly all actives have a fitted effect of over 50% in size
How it was run: (§1)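 Cells (500-1,000/well) in growth media were settled 5 h at 37 degrees C, then given compounds for 48 h. Viability was read as CellTiter-Glo luminescence. Primary runs used MIPE at 11 points (0.78 nM-46 µM) and NPC at 8 points (0.59 nM-46 µM); follow-ups used 11 points.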

[2] = qHTS of pediatric cancer cell lines to identify multiple opportunities for drug repurposing: Primary screen for NB1643 cells (AID 1347099); note: nearly all actives have a fitted effect of over 50% in size; note: potency is the fitted concentration of half-maximal effect
How it was run: (§2)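 Phenotypic viability qHTS, 48 h compound exposure, CellTiter-Glo luminescence read-out; multi-concentration dosing so that potency and efficacy derive directly from the primary screen's curves.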

[3] = qHTS of pediatric cancer cell lines to identify multiple opportunities for drug repurposing: Primary screen for LAN-5 cells (AID 1347100); note: potency is the fitted concentration of half-maximal effect
How it was run: as §1

[4] = qHTS of pediatric cancer cell lines to identify multiple opportunities for drug repurposing: Primary screen for BT-12 cells (AID 1347101); note: nearly all actives have a fitted effect of over 25% in size; note: potency is the fitted concentration of half-maximal effect
How it was run: (§3)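 Cells (500-1,000/well) rested 5 h, then received compounds for 48 h; metabolically active cells were measured by CellTiter-Glo luminescence. Final concentrations spanned up to 46 µM (MIPE, 11-point) or 0.59 nM-46 µM (NPC, 8-point) in primary screens, 11-point in follow-ups.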

[5] = qHTS of pediatric cancer cell lines to identify multiple opportunities for drug repurposing: Primary screen for Rh18 cells (AID 1347102); note: nearly all actives have a fitted effect of over 65% in size; note: potency is the fitted concentration of half-maximal effect
How it was run: as §1

[6] = qHTS of pediatric cancer cell lines to identify multiple opportunities for drug repurposing: Primary screen for OHS-50 cells (AID 1347103); note: nearly all actives have a fitted effect of over 40% in size; note: potency is the fitted concentration of half-maximal effect
How it was run: as §3

[7] = qHTS of pediatric cancer cell lines to identify multiple opportunities for drug repurposing: Primary screen for RD cells (AID 1347104); note: nearly all actives have a fitted effect of over 55% in size; note: potency is the fitted concentration of half-maximal effect
How it was run: as §2

[8] = qHTS of pediatric cancer cell lines to identify multiple opportunities for drug repurposing: Primary screen for MG 63 (6-TG R) cells (AID 1347105); note: nearly all actives have a fitted effect of over 50% in size; note: potency is the fitted concentration of half-maximal effect
How it was run: as §2

[9] = qHTS of pediatric cancer cell lines to identify multiple opportunities for drug repurposing: Primary screen for control Hh wild type fibroblast cells (AID 1347106);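 note: series mostly up to about 46 µM; a drop in luminescence marks cytotoxicity and a rise apparent proliferation; nearly all actives have a fitted effect of over 55% in size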
How it was run: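 Viability after 48 h compound treatment at 37C, 500-1,000 cells/well, read as ATP luminescence with CellTiter-Glo. Primary screens used 11-point (MIPE, 0.78 nM-46 µM) or 8-point (NPC, 0.59 nM-46 µM) final concentrations; follow-up screens used 11-point dilutions.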

[10] = qHTS of pediatric cancer cell lines to identify multiple opportunities for drug repurposing: Primary screen for Rh30 cells (AID 1347107); note: series mostly up to about 46 µM; nearly all actives have a fitted effect of over 75% in size
How it was run: as §1

[11] = qHTS of pediatric cancer cell lines to identify multiple opportunities for drug repurposing: Primary screen for Rh41 cells (AID 1347108); note: nearly all actives have a fitted effect of over 70% in size; note: potency is the fitted concentration of half-maximal effect
How it was run: as §2

[12] = qHTS of pediatric cancer cell lines to identify multiple opportunities for drug repurposing: Confirmatory screen for NB1643 cells (AID 1347109); note: nearly all actives have a fitted effect of over 45% in size; note: potency is the fitted concentration of half-maximal effect
How it was run: as §1

[13] = qHTS of pediatric cancer cell lines to identify multiple opportunities for drug repurposing: Confirmatory screen for A673 cells (AID 1347110);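 note: cells exposed to compound for 48 h before the viability read; nearly all actives have a fitted effect of over 65% in size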; note: potency is the fitted concentration of half-maximal effect
How it was run: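 Cells plated at 500-1,000/well were treated five hours later with multi-point dilutions up to 46 µM final. After two days, CellTiter-Glo was added and luminescence read.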

[14] = qHTS of pediatric cancer cell lines to identify multiple opportunities for drug repurposing: Confirmatory screen for DAOY cells (AID 1347114); note: nearly all actives have a fitted effect of over 65% in size; note: potency is the fitted concentration of half-maximal effect
How it was run: (§4)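 Viability measured as metabolically active cells via CellTiter-Glo luminescence following 48 hours of compound exposure, 11-point dilutions in confirmatory testing. 500-1,000 cells/well plated 5 hours before dosing; controls were DMSO and 2.3 µM bortezomib.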

[15] = qHTS of pediatric cancer cell lines to identify multiple opportunities for drug repurposing: Confirmatory screen for NB-EBc1 cells (AID 1347115);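 note: cells exposed to compound for 48 h before the viability read; nearly all actives have a fitted effect of over 45% in size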; note: potency is the fitted concentration of half-maximal effect
How it was run: as §1

[16] = qHTS of pediatric cancer cell lines to identify multiple opportunities for drug repurposing: Confirmatory screen for LAN-5 cells (AID 1347113); note: nearly all actives have a fitted effect of over 65% in size; note: potency is the fitted concentration of half-maximal effect
How it was run: as §1

[17] = qHTS of pediatric cancer cell lines to identify multiple opportunities for drug repurposing: Confirmatory screen for SJ-GBM2 cells (AID 1347116); note: nearly all actives have a fitted effect of over 60% in size; note: potency is the fitted concentration of half-maximal effect
How it was run: as §4

[18] = qHTS of pediatric cancer cell lines to identify multiple opportunities for drug repurposing: Primary screen for Saos-2 cells (AID 1347097); note: nearly all actives have a fitted effect of over 40% in size; note: potency is the fitted concentration of half-maximal effect
How it was run: as §2

[19] = qHTS of pediatric cancer cell lines to identify multiple opportunities for drug repurposing: Primary screen for SK-N-SH cells (AID 1347098); note: nearly all actives have a fitted effect of over 65% in size; note: potency is the fitted concentration of half-maximal effect
How it was run: as §3

Row | Structure (SMILES) | Potency [1] | Potency [2] | Potency [3] | Potency [4] | Potency [5] | Potency [6] | Potency [7] | Potency [8] | Potency [9] | Potency [10] | Potency [11] | Potency [12] | Potency [13] | Potency [14] | Potency [15] | Potency [16] | Potency [17] | Potency [18] | Potency [19]
1 | CS(=O)(=O)OCCCCOS(C)(=O)=O | inactive | inactive | inactive | inactive | inactive | inactive | inactive | inactive | inactive | inactive | inactive | inactive | 16.5 µM (active) | inactive | inactive |  |  |  | 
2 | Cc1cccc(C)c1OCC(=O)N[C@@H](Cc1ccccc1)[C@@H](O)C[C@H](Cc1ccccc1)NC(=O)[C@H](C(C)C)N1CCCNC1=O | inactive | 20.9 µM (active) |  |  | inactive | 27.3 µM (active) |  | inactive | inactive | inactive |  |  |  |  |  |  |  |  | 
3 | O=C1c2c(O)cc(O)cc2OC(c2ccc(O)c(O)c2)C1O (stereo unspecified) | inactive |  |  | inactive | inactive |  | inactive | inactive | inactive | inactive | inactive | inactive | inactive | inactive | inactive | inactive | inactive |  | 
4 | CC[C@]1(O)C[C@H]2CN(CCc3c([nH]c4ccccc34)[C@@](C(=O)OC)(c3cc4c(cc3OC)N(C=O)[C@H]3[C@@](O)(C(=O)OC)[C@H](OC(C)=O)[C@]5(CC)C=CCN6CC[C@]43[C@@H]65)C2)C1 |  |  | 8.3 nM (active) and 59.6 nM (active) |  | inactive | 12.2 nM (active) and 12.3 nM (active) |  | 33.5 nM (active) | inactive | inactive | inactive | 10.4 nM (active) and 1.04 µM (active) | 14.7 nM (active) and 18.5 nM (active) | 82.7 nM (active) and 92.8 nM (active) | 827 nM (active) and 4.14 µM (active) | 58.5 nM (active) and 827 nM (active) | 185 nM (active) | 23.5 nM (active) | 
5 | O=c1cc(N2CCOCC2)oc2c(-c3ccccc3)cccc12 | inactive | 20.9 µM (active) | inactive |  |  | 2.73 µM (active) |  |  | inactive |  |  |  |  |  |  |  |  |  | 
6 | CCCCN(CCCC)CCC(O)c1cc2c(Cl)cc(Cl)cc2c2cc(C(F)(F)F)ccc12 (stereo unspecified) | inactive | inactive |  |  | inactive | 30.6 µM (active) | inactive | inactive |  | inactive | inactive |  |  |  |  |  |  |  | inactive
7 | Cn1c(NCCN(CCO)CCCc2ccc([N+](=O)[O-])cc2)cc(=O)n(C)c1=O | inactive |  |  | inactive | inactive |  |  | inactive | inactive | inactive | inactive |  |  |  |  |  |  | inactive | 
8 | O=C1CCc2ccc(OCCCCN3CCN(c4cccc(Cl)c4Cl)CC3)cc2N1 | inactive | inactive |  |  | inactive | 6.92 µM (active) and 24.3 µM (active) | inactive | inactive | inactive | inactive | inactive |  |  |  |  |  |  |  | inactive
9 | COC(=O)C1=C(C)NC(C)=C(C(=O)OCCCN2CCC(c3ccccc3)(c3ccccc3)CC2)C1c1cccc([N+](=O)[O-])c1 (stereo unspecified) |  | inactive | inactive | inactive | inactive |  | inactive |  |  | inactive | inactive |  |  |  |  |  |  |  | 15.4 µM (active)
10 | Cc1cc(=O)oc2cc(O)ccc12 | inactive | inactive | inactive | inactive | inactive | inactive | inactive | inactive | inactive | inactive | inactive |  |  |  |  |  |  | inactive | 
11 | Cc1cccc(CN2CCN(C(c3ccccc3)c3ccc(Cl)cc3)CC2)c1 (stereo unspecified) | inactive |  | inactive |  | inactive | 24.6 µM (active) and 24.3 µM (active) |  | inactive | inactive | inactive | inactive |  |  |  |  |  |  |  | inactive
12 | Cc1ccc(Nc2nccc(N(C)c3ccc4c(C)n(C)nc4c3)n2)cc1S(N)(=O)=O |  | inactive | 18.7 µM (active) |  | 16.6 µM (active) | 5.5 µM (active) |  | 66.8 nM (active) | inactive | inactive |  |  |  |  |  | inactive |  |  | 
13 | Oc1ccc(-c2nc(-c3ccc(F)cc3)c(-c3ccncc3)[nH]2)cc1 | inactive | 10.5 µM (active) |  | inactive |  |  | 29.6 µM (active) |  | inactive |  | 16.6 µM (active) | 928 nM (active) | 1.17 µM (active) | inactive | 5.22 µM (active) | 1.04 µM (active) | 2330 nM (active) |  | 
14 | O=c1ccc2ccc(O)c(O)c2o1 | inactive |  |  |  | inactive |  |  | inactive | inactive | inactive |  |  |  |  |  |  |  | inactive | 
15 | C[C@@H](c1ncncc1F)[C@](O)(Cn1cncn1)c1ccc(F)cc1F | inactive | inactive | inactive |  | inactive |  | inactive |  | inactive | inactive |  |  |  |  |  |  |  |  | 
16 | Cc1c(C(=O)NN2CCCCC2)nn(-c2ccc(Cl)cc2Cl)c1-c1ccc(Cl)cc1 | inactive |  | 3.72 µM (active) | 4.85 µM (active) |  | 4.85 µM (active) | 18.7 µM (active) |  |  | inactive | inactive |  | 20.8 µM (active) | 23.3 µM (active) |  |  | inactive |  | 27.3 µM (active) and 30.4 µM (active)
17 | CC(C)[C@H](N)C(=O)OCCOCn1cnc2c(=O)[nH]c(N)nc21 | inactive | inactive | inactive | inactive | inactive | inactive | inactive | inactive |  | inactive | inactive |  |  |  |  |  |  | inactive | 
